About 83,000 compounds went through this panel and 20% of them were active in at least one assay; those are over-represented in the sample as a whole.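 Interpretation: 100, growth as untreated; towards 0, rising growth inhibition; 0, no net growth; 0 to -100, cell death. Compounds scoring below 10 were considered active.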 Values without a mark were called inactive. Active and inactive are the calls of the source.
Experiments:
Assay in all cases: NCI-60 one-dose screen, 48 h (100 = growth as untreated, 0 = no growth, -100 = all killed)
Details in all cases: 10 µM unless noted
HCT-15 colon = tested on: HCT-15 colon
HT29 colon = tested on: HT29 colon
SNB-75 CNS = tested on: SNB-75 CNS
SNB-19 CNS = tested on: SNB-19 CNS
U251 CNS = tested on: U251 CNS
PC-3 prostate = tested on: PC-3 prostate
SK-MEL-5 melanoma = tested on: SK-MEL-5 melanoma
UACC-62 melanoma = tested on: UACC-62 melanoma
LOX IMVI melanoma = tested on: LOX IMVI melanoma
SK-MEL-28 melanoma = tested on: SK-MEL-28 melanoma

| Compound | growth (HCT-15 colon) | growth (HT29 colon) | growth (SNB-75 CNS) | growth (SNB-19 CNS) | growth (U251 CNS) | growth (PC-3 prostate) | growth (SK-MEL-5 melanoma) | growth (UACC-62 melanoma) | growth (LOX IMVI melanoma) | growth (SK-MEL-28 melanoma) |
| --- | --- | --- | --- | --- | --- | --- | --- | --- | --- | --- |
| COc1ccc(-c2nc3ncccn3c2/C=C/C(=O)c2cc(OC)c(OC)c(OC)c2)cc1 | 9.73% (active) | 6.11% (active) | 9.26% (active) | 10.9% | -16.8% (active) | 19% | -83.2% (active) | -17% (active) | 0.0444% (active) | -47.4% (active) |
| N#Cc1c(NC(=O)c2ccc(Br)cc2)sc2c1CCCC2 | 22.2% | 15.8% | 13.6% | 38.5% | 31.2% | 28.9% | 9.6% (active) | 29.1% | 38.7% | 59% |
| CC(C)n1nc(C#Cc2cccc(O)c2)c2c(N)ncnc21 | -11.2% (active) | -17.7% (active) | -84.7% (active) | -21.4% (active) | -37.1% (active) | -11.8% (active) | -91.8% (active) | -88.9% (active) | -92.4% (active) | -47.5% (active) |
| O=C(C[C@@]1(O)C(=O)Nc2c(Cl)ccc(Cl)c21)c1ccc(C2CC2)cc1 | 19.1% | 12.4% | -29.9% (active) | 36.8% | 31.3% | 31.4% | 38.8% | 42.1% | 38.1% | 52.6% |
| C=C(C)C1CCC(=C)C2CCC3(C)OC12/C=C(/COC(C)=O)CCC3O (stereo not given) | 96.1% | 140% | 126% | 112% | 89% | 95.9% | 93.2% | 94.2% | 84.2% | 156% |
| C#CC[C@H](N)C(=O)O | 100% [20 µM] | 98.7% [20 µM] | 68% [20 µM] | 93.1% [20 µM] | 100% [20 µM] | 102% [20 µM] | 102% [20 µM] | 95.4% [20 µM] | 94.7% [20 µM] | 110% [20 µM] |
| COc1ccc(/C=C2\C=C(c3ccccc3)N(CCc3ccccc3)C2=O)cc1OC | 60.9% | 38.6% | -7.78% (active) | 43.3% | 15.9% | 54.4% | 38.5% | 54.5% | 2.28% (active) | 76.7% |
| CC(=O)Nc1nccs1 | 98% | 101% | 106% | 96.3% | 98.9% | 96.1% | 101% | 92.7% | 94.8% | 98.6% |
| COc1ccccc1NC(=O)Nc1ccc(-c2nc3ccccc3o2)cc1 | 96.9% | 132% | 109% | 94.8% | 93.6% | 95.6% | 92.6% | 98.7% | 97.9% | 111% |
| CN1CCN(c2ccc3nc(/N=C/c4ccc5sc(-c6ccc([N+](=O)[O-])cc6)nc5c4)sc3c2)CC1 | 102% | 103% | 106% | 104% | 93.9% | 104% | 90.6% | 104% | 117% | 107% |
| CCOC(=O)c1ccc(-c2ccc3cc(OC)ccc3c2)nc1C | 99.2% | 80.2% | 110% | 99.6% | 104% | 100% | 107% | 85.2% | 105% | 91.5% |
| CNC(=O)NCC1OC(n2cnc3c(NC(=O)Nc4ccccc4)ncnc32)C2OC(C)(C)OC12 (stereo not given) | 97.5% | 98.5% | 59.7% | 85.3% | 94.1% | 71% | 86.2% | 91.5% | 100% | 91.7% |
| c1ccc2c(c1)nc(-n1ccnc1)c1nc3ccccc3n12 | 82.7% | 74% | 70% | 42.8% | 61.5% | 68% | 68.9% | 72% | 71% | 82.5% |
| CN(CCCCCCCCNc1ccnc2ccccc12)Cc1ccc(-c2ccc(-c3ccc(C#N)cc3)s2)cc1 | -82.1% (active) | -55.1% (active) | 42.5% | -14.6% (active) | -73.7% (active) | -63.7% (active) | -100% (active) | -37.4% (active) | -96.2% (active) | -84.1% (active) |
| C[N+](C)(C)CCOC(OCC[N+](C)(C)C)(c1ccccc1)c1ccccc1 | 104% | 104% | 87.3% | 93.9% | 104% | 92.7% | 110% | 99.3% | 98.6% | 104% |
| Cc1ccccc1NC(=O)CN(C)C | 105% | 90.9% | 92.6% | 98.8% | 104% | 98.3% | 105% | 99.3% | 99.9% | 96.9% |
| NC(N)=N/N=C/CO | 106% | 98.4% | 89.9% | 111% | 105% | 91.2% | 102% | 113% | 93.1% | 106% |
| O=C(NCOC(O)C(Cl)(Cl)Cl)NCOC(O)C(Cl)(Cl)Cl (stereo not given) | 95.8% | 94.4% | 85.6% | 98.4% | 102% | 95.6% | 102% | 98.8% | 97.7% | 92.8% |
| CCCCNCC(=O)Nc1ccc(C(=O)OCC)cc1 | 91.5% | 86.7% | 108% | 103% | 101% | 71.8% | 101% | 95.3% | 103% | 115% |
| CN(C)c1ccc(/C=C2\C=C(c3ccccc3)N(CCc3ccccc3)C2=O)cc1 | 83.2% | 77.8% | -29.1% (active) | 46.6% | 33.2% | 52.3% | 82.7% | 67.3% | 48.9% | 89.8% |
| COc1ccc(/C=C(\C#N)n2nnc3ccccc32)cc1 | 8.56% (active) | 11% | -31.7% (active) | 23% | 17.6% | 15.8% | 6.7% (active) | 21.4% | 2.08% (active) | 36.2% |
| Cc1nn(-c2ccccc2)c2c1C(c1ccc([N+](=O)[O-])cc1)C(C#N)=C(N)O2 (stereo not given) | 106% | 105% | 87.7% | 102% | 110% | 102% | 122% | 96.1% | 101% | 116% |
| O=C(O)CC1Sc2ccccc2NC1=O (stereo not given) | 109% | 129% | 94% | 108% | 103% | 92.1% | 175% | 105% | 96.4% | 126% |
| Cc1cc2c(F)c(Oc3ncnc(Nc4ccc(N5C[C@@H](C)N[C@@H](C)C5)cc4)c3C#N)cc(F)c2[nH]1 | 0.331% (active) | -47.6% (active) | -28.2% (active) | 37.4% | 11.2% | 42.4% | 21.7% | 85.8% | -60.5% (active) | -63.6% (active) |
| O=[N+]([O-])c1ccc2[nH]cc(-c3c4ccsc4cc4[nH]c5ccc([N+](=O)[O-])cc5c34)c2c1 | 11.3% | -14.5% (active) | -24.3% (active) | 13.4% | 6.49% (active) | 9.2% (active) | -7.86% (active) | 14.5% | 0.522% (active) | 27.1% |
| CCN(CC)CCOC(=O)N1c2ccccc2Sc2ccccc21 | 102% | 75.9% | 84.2% | 97.8% | 91.8% | 68.8% | 94.2% | 91% | 96.7% | 101% |
| COc1ccc(/C=N/NC(=O)Cn2c(-c3ccc(S(C)(=O)=O)cc3)nc3cc(Cl)ccc32)cc1 | 17.5% | 3.57% (active) | 26.5% | 21.6% | 10.4% | 18.4% | 12.7% | 26.1% | 30.8% | 52.7% |
